Laboratory results reported in the supplement of paper PMC11732987, “Enantioselective OTUD7B fragment discovery through chemoproteomics screening and high-throughput optimisation” (Communications Chemistry, 2025).
Unmarked numbers belong to inactive results.

Experiments:
Assay in all cases: log2 ratio of Biotin-Ahx-Ub-VS probe labelling (fragment/DMSO); higher = less target engagement (more negative = stronger competition), active = hit call of the paper (q ≤ 0.05, log2 ratio ≤ -1)
Conditions in all cases: compound concentration: 200 uM; treatment time: 3 h
USP34 = USP34 (UniProt Q70CQ2)
Chain of USP34 (Q70CQ2 whole entry, the tested form may be a part): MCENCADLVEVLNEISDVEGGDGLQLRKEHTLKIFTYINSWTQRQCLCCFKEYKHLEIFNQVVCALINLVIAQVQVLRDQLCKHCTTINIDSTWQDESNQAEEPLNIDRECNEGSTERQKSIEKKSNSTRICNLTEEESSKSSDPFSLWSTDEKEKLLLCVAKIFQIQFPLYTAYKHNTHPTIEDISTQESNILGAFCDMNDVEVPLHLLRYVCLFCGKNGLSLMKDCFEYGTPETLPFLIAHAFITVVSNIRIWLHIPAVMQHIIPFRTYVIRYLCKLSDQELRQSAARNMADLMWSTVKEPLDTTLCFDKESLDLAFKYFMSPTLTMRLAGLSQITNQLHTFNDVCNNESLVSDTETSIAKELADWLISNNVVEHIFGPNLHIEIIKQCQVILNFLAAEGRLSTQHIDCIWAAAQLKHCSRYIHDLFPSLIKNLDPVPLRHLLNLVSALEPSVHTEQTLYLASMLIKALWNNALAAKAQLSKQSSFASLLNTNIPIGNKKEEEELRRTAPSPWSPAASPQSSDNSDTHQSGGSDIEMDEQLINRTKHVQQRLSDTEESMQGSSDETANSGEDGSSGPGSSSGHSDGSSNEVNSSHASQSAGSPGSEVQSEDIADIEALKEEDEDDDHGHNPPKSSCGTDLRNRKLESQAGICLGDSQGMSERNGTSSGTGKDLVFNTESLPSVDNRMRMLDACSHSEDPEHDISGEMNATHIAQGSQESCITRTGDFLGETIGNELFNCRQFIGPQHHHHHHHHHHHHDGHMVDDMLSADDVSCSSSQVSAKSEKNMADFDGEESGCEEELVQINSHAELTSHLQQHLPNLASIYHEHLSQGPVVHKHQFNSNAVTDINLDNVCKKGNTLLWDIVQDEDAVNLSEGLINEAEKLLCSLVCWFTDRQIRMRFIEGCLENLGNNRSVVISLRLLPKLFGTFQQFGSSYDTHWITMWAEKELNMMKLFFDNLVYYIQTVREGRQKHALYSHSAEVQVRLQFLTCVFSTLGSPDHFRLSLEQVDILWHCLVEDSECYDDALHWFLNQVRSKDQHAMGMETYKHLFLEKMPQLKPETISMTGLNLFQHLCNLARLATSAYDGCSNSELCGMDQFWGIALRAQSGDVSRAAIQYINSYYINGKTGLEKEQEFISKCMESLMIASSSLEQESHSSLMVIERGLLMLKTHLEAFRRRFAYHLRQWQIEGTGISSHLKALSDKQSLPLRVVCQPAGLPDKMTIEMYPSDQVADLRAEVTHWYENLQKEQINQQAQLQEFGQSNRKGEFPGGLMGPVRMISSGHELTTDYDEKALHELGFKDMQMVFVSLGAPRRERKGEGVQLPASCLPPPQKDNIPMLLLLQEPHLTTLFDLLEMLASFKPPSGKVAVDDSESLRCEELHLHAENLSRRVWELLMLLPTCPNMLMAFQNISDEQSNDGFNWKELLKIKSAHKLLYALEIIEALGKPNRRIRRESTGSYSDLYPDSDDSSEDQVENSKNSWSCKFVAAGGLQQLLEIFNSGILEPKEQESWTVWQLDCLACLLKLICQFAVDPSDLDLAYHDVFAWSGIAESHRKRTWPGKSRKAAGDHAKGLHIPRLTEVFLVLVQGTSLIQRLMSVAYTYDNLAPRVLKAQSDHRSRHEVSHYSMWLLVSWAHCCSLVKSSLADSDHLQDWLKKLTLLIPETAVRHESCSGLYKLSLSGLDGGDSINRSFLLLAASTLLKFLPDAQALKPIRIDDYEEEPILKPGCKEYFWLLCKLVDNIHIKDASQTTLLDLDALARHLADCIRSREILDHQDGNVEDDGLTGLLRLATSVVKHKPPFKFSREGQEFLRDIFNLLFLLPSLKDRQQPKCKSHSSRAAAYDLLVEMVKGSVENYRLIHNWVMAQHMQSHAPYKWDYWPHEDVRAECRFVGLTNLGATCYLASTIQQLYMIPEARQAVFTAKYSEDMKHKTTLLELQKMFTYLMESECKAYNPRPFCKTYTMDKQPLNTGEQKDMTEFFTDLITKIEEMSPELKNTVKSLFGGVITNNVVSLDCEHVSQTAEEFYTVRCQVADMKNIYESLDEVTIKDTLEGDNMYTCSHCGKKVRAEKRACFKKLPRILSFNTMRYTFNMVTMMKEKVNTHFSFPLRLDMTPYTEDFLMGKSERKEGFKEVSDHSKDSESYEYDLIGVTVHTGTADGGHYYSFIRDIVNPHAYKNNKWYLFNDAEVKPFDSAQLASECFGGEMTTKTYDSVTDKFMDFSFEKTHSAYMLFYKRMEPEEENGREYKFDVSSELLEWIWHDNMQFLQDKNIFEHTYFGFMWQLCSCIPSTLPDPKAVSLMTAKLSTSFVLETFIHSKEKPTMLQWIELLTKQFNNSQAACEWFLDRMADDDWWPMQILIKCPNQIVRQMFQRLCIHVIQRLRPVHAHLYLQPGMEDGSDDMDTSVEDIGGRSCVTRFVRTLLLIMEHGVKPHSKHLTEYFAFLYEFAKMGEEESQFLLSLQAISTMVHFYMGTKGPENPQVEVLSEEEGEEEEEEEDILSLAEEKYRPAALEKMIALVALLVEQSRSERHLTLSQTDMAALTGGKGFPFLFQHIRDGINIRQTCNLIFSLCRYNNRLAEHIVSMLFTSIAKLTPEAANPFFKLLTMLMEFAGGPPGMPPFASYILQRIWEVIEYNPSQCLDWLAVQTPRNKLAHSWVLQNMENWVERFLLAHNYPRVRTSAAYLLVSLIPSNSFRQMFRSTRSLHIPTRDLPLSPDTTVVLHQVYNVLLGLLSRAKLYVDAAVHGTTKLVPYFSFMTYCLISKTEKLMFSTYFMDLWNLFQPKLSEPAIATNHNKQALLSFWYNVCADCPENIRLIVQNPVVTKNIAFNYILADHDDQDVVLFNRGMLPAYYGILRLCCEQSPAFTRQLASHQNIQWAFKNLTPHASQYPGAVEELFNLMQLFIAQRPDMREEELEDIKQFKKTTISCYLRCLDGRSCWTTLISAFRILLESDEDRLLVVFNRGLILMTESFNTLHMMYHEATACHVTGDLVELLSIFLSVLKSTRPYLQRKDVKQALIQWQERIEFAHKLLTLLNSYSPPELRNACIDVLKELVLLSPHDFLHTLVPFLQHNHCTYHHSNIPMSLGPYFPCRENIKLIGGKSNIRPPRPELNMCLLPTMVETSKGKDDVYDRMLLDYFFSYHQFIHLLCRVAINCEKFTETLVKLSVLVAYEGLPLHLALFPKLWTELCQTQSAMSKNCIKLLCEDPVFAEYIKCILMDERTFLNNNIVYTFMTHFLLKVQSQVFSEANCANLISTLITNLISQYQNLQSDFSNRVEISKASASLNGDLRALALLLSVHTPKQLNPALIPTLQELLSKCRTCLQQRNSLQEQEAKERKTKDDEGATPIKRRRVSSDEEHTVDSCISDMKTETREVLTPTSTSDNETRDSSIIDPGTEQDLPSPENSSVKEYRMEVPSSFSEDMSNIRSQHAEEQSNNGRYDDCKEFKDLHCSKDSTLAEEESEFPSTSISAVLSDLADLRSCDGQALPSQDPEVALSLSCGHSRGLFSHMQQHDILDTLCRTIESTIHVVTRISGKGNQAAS
Outline: (§1)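 Each value is an average log2 ratio of fragment to vehicle, tested by unpaired t-test. The underlying Spectronaut label-free quantities were global-median-normalised, and only proteins with ≥2 unique peptides were included. Triplicate HEK293T lysate samples (495 µg) were exposed to fragment at 200 µM or vehicle for 3 h, then to Biotin-Ahx-Ub-VS at 0.5 µM final for 1 h, before NeutrAvidin enrichment of labelled DUBs, LysC and trypsin digestion, and diaPASEF LC-MS/MS.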

USP36 = biological target: T1, USP36 (UniProt Q9P275)
T1 sequence (whole entry): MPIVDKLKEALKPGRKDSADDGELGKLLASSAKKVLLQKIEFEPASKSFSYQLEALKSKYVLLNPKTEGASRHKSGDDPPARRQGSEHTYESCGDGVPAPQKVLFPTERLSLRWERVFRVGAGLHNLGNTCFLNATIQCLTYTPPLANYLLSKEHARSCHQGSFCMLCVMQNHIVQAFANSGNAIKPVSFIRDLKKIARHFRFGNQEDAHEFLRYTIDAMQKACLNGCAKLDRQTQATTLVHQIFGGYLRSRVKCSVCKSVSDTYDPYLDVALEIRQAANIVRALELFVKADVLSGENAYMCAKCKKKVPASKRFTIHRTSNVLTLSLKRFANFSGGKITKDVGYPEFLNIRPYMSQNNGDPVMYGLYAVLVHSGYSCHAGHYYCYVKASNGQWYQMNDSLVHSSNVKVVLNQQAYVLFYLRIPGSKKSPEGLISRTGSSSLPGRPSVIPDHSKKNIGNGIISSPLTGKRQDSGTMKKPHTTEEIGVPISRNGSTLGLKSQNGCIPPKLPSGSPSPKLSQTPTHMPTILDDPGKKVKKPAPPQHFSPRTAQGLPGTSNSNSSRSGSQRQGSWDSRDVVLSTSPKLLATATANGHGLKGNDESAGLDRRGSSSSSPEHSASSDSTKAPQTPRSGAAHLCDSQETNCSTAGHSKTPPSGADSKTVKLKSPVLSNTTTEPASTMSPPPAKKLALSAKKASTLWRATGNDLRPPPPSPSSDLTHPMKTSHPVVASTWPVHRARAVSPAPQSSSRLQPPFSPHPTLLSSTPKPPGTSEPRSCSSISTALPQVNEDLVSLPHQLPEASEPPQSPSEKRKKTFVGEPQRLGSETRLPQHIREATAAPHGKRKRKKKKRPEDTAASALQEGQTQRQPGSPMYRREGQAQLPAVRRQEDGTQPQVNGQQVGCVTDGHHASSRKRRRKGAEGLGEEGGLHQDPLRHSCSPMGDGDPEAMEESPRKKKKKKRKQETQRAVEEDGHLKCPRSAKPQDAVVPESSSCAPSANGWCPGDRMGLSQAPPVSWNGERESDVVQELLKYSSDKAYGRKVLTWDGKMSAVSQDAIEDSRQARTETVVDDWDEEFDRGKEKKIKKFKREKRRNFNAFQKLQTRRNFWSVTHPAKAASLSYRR
Outline: as §1

USP38 = biological target: T2, USP38 (UniProt Q8NB14)
T2 sequence (whole entry): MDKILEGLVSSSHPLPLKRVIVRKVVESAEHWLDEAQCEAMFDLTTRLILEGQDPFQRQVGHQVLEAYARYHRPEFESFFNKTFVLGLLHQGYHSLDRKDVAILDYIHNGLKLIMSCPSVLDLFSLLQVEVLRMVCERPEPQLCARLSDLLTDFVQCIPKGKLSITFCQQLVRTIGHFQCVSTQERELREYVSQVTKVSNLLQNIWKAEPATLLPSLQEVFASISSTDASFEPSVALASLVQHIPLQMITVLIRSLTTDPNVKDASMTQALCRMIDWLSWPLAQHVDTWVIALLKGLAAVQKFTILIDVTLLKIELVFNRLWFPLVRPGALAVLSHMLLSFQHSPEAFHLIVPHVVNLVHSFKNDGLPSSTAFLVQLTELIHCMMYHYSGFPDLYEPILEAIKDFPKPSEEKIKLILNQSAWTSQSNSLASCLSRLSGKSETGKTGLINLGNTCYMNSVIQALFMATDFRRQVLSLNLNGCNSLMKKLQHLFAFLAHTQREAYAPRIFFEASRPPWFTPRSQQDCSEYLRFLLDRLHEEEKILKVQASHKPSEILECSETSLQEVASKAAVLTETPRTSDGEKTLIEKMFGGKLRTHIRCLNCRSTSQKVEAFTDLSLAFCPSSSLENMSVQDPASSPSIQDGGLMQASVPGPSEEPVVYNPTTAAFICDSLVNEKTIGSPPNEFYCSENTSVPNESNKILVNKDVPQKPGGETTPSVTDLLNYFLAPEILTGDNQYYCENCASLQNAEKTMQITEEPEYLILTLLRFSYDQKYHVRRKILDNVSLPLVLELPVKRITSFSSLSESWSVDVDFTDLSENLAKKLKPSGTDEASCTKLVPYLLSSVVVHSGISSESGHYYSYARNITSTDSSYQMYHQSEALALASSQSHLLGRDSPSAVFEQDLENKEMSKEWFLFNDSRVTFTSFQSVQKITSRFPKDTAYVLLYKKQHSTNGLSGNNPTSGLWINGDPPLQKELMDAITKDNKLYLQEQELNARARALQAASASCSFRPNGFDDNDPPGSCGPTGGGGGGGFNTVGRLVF
Outline: as §1

USP39 = biological target: T3, USP39 (UniProt Q53GS9)
T3 sequence (whole entry): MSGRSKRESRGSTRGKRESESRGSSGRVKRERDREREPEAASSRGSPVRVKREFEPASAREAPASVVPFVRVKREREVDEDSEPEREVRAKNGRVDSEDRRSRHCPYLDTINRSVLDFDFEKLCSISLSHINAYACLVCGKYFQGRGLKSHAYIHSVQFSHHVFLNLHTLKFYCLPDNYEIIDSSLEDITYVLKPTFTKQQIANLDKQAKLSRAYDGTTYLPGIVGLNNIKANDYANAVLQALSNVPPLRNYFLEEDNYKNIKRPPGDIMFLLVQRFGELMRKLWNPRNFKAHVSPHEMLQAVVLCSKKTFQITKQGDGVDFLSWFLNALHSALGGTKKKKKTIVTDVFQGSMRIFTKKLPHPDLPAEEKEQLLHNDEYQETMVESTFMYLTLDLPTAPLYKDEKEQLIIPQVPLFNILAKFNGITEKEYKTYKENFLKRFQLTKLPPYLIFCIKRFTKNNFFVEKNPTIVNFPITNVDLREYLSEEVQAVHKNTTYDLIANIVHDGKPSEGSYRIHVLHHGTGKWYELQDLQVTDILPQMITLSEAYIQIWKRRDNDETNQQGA
Outline: as §1

USP4 = biological target: T4, USP4 (UniProt Q13107)
T4 sequence (whole entry): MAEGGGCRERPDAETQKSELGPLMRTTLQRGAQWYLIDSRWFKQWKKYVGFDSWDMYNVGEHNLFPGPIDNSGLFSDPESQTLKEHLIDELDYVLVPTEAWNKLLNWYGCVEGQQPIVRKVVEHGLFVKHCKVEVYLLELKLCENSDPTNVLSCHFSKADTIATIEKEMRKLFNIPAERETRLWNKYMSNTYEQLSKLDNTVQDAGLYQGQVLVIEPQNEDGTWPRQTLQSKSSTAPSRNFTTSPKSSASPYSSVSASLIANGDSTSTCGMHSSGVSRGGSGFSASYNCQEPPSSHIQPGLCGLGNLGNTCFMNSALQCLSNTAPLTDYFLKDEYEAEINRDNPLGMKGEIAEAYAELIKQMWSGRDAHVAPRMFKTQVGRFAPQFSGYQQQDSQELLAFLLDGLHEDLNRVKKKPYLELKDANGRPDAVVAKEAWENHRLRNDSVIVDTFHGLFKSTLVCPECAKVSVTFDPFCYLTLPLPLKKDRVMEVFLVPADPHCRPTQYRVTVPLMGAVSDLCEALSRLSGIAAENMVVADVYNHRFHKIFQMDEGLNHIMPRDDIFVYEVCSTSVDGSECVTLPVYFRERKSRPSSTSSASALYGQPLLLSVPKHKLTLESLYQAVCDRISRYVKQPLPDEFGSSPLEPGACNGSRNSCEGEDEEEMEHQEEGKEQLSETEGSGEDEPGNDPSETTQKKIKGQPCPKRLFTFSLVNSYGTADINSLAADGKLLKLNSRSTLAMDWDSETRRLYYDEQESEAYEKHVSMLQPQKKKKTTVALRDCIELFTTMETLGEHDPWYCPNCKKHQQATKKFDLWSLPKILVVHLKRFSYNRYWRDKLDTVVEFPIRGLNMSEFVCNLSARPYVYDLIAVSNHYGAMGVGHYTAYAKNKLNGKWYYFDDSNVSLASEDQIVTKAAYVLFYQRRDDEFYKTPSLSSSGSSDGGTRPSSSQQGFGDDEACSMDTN
Outline: as §1

SMILES: O=C(CCl)N1CCN(C(=O)N2CCCCC2)CC1
- log2 ratio of Biotin-Ahx-Ub-VS probe labelling (USP34): -0.512
- log2 ratio of Biotin-Ahx-Ub-VS probe labelling (USP36): -0.269
- log2 ratio of Biotin-Ahx-Ub-VS probe labelling (USP38): -1.04 (active)
- log2 ratio of Biotin-Ahx-Ub-VS probe labelling (USP39): -0.223
- log2 ratio of Biotin-Ahx-Ub-VS probe labelling (USP4): -1.05 (active)
